In publication PMC7862700, “An all-to-all approach to the identification of sequence-specific readers for epigenetic DNA modifications on cytosine”:

Legend:
Assay in all cases: DAPPL (digital affinity profiling via proximity ligation, sequencing); 10 mM Tris-HCl pH 7.5, 50 mM NaCl, 1 mM DTT, 4% glycerol, room temperature, 30 min; GST-TFs on glutathione beads, 16-mer random dsDNA library, 0.1% formaldehyde crosslink after washing; high values mean tight binding
FEV = target: T1, FEV (Homo sapiens, UniProt Q99581 1-238); conditions: protein: recombinant; tags: N-terminal GST; dsDNA, one strand shown
T1 sequence: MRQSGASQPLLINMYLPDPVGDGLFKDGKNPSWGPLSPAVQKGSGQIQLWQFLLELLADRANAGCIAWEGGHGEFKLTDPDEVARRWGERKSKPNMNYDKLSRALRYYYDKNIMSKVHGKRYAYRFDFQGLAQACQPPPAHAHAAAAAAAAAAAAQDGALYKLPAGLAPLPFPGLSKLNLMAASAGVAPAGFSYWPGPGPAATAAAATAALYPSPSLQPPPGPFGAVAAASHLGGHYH
Outline: (§1)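 Pools were built from human transcription factors expressed in yeast as GST fusions, captured on glutathione beads and DNA-barcoded, along with a tag-only sample. Incubation with 200 nmole of a 16-mer random double-stranded DNA library lasted 30 min at room temperature in Tris/NaCl/DTT/glycerol buffer, and was followed by washing, 0.1% formaldehyde crosslinking, proximity ligation, PCR amplification and Illumina NextSeq500 sequencing. Binding signal is the quotient of each hexamer's read frequency for a factor and its frequency for the tag-only sample.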

ETV5 = ETV5 (Homo sapiens, UniProt P41161 1-510); conditions: protein: recombinant; tags: N-terminal GST; dsDNA, one strand shown
Outline: as §1

HSF1 = HSF1 (Homo sapiens, UniProt Q00613 1-529); conditions: protein: recombinant; tags: N-terminal GST; chain copies: 3; dsDNA, one strand shown
Outline: as §1

SPIC = target: T2, SPIC (Homo sapiens, UniProt Q8N5J4 1-248); conditions: protein: recombinant; tags: N-terminal GST; dsDNA, one strand shown
T2 sequence: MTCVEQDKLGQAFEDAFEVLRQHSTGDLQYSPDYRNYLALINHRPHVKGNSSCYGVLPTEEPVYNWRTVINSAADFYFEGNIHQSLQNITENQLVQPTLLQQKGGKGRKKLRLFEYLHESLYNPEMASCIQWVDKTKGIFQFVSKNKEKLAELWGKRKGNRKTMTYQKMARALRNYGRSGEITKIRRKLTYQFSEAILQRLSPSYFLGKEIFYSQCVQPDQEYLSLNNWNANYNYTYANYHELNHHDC
Outline: as §1

ELF4 = ELF4 (Homo sapiens, UniProt Q99607 1-663); conditions: protein: recombinant; tags: N-terminal GST; dsDNA, one strand shown
Outline: as §1

ELK4 = target: T3, ELK4 (Homo sapiens, UniProt P28324-2 1-405); conditions: protein: recombinant; tags: N-terminal GST; dsDNA, one strand shown
T3 sequence: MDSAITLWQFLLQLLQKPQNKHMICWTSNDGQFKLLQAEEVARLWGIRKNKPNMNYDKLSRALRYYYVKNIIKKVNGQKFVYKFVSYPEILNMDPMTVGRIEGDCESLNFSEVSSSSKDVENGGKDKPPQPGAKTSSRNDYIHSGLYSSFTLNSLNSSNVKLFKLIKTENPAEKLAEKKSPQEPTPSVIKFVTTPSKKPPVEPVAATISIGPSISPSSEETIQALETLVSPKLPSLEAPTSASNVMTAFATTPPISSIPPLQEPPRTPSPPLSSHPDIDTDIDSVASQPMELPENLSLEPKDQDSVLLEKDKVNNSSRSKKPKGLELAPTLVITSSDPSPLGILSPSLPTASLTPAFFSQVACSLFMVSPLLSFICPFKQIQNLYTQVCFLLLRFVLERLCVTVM
Outline: as §1

ETV2 = target: T4, ETV2 (Homo sapiens, UniProt O00321 1-342); conditions: protein: recombinant; tags: N-terminal GST; dsDNA, one strand shown
T4 sequence: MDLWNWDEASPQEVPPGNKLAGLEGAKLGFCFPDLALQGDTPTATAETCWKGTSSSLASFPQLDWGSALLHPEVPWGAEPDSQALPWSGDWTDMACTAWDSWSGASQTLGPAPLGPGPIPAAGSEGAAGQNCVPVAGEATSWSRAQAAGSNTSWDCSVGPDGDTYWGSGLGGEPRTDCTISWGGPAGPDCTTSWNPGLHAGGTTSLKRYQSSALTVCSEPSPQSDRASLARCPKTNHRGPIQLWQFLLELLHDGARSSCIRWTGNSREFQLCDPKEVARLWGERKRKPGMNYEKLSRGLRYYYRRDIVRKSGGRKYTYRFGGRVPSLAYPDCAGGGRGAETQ
Outline: as §1

ELF3 = target: T5, ELF3 (Homo sapiens, UniProt P78545 1-371); conditions: protein: recombinant; tags: N-terminal GST; dsDNA, one strand shown
T5 sequence: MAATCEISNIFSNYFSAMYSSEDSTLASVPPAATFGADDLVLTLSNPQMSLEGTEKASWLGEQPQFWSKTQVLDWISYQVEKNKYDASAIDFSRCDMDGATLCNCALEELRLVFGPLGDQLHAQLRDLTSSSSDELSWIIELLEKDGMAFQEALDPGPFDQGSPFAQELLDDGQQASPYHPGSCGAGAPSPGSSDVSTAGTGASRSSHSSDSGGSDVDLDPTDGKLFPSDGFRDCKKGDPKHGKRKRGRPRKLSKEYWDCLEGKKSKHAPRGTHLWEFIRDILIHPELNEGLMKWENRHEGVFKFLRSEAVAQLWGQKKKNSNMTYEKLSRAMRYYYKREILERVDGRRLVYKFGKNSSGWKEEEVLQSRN
Outline: as §1

CRX = CRX (Homo sapiens, UniProt O43186 1-299); conditions: protein: recombinant; tags: N-terminal GST; dsDNA, one strand shown
Outline: as §1

ETV1 = ETV1 (Homo sapiens, UniProt P50549 1-477); conditions: protein: recombinant; tags: N-terminal GST; dsDNA, one strand shown
Outline: as §1

ERF = target: T6, ERF (Homo sapiens, UniProt P50548 1-548); conditions: protein: recombinant; tags: N-terminal GST; dsDNA, one strand shown
T6 sequence: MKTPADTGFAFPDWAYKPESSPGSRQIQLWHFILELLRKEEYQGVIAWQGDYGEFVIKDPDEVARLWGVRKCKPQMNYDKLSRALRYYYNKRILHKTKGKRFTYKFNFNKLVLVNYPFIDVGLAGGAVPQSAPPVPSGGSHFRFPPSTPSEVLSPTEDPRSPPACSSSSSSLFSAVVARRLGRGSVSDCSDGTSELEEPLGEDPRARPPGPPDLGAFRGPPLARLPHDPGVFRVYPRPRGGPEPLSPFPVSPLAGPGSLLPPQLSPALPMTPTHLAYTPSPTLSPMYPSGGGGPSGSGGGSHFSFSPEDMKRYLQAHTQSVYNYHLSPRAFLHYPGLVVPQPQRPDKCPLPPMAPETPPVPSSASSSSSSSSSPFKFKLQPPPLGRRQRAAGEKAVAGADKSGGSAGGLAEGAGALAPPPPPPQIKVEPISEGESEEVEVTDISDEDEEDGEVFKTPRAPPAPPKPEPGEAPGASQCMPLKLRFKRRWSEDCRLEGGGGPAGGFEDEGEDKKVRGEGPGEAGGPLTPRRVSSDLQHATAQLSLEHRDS
Outline: as §1

ETV3L = target: T7, ETV3L (Homo sapiens, UniProt Q6ZN32 1-361); conditions: protein: recombinant; tags: N-terminal GST; dsDNA, one strand shown
T7 sequence: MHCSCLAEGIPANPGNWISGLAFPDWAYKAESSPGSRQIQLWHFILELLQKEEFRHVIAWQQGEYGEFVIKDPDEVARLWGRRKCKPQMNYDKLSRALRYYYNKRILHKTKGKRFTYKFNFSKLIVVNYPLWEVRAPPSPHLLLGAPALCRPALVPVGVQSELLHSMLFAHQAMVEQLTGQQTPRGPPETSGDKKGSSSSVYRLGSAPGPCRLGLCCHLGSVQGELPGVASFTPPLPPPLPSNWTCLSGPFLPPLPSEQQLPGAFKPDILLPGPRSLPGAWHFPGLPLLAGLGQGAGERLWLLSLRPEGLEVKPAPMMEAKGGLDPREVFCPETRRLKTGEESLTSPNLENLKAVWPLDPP
Outline: as §1

ETS2 = target: T8, ETS2 (Homo sapiens, UniProt P15036 1-469); conditions: protein: recombinant; tags: N-terminal GST; dsDNA, one strand shown
T8 sequence: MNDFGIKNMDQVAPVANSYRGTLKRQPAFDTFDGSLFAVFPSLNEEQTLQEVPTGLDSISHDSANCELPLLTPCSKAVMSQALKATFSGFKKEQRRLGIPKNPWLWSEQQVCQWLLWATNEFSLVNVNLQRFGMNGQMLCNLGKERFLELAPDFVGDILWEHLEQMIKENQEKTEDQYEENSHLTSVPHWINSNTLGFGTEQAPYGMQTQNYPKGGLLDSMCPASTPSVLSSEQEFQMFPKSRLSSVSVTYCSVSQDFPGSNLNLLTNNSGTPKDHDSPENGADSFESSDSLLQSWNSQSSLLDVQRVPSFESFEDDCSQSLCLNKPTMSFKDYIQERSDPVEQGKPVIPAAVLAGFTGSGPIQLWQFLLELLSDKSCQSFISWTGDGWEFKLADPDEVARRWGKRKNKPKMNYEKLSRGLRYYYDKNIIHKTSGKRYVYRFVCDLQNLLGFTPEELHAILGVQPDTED
Outline: as §1

SPDEF = target: T9, SPDEF (Homo sapiens, UniProt O95238 1-335); conditions: protein: recombinant; tags: N-terminal GST; dsDNA, one strand shown
T9 sequence: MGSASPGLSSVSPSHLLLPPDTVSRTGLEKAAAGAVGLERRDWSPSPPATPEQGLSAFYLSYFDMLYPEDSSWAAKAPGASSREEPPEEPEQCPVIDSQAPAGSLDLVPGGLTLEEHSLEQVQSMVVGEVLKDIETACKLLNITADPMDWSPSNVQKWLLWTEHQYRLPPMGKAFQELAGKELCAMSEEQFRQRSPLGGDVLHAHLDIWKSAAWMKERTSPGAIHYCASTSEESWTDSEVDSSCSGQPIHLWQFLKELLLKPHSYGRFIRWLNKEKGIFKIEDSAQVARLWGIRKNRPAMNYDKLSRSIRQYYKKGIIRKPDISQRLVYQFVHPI
Outline: as §1

ETV7 = target: T10, ETV7 (Homo sapiens, UniProt Q9Y603 1-341); conditions: protein: recombinant; tags: N-terminal GST; dsDNA, one strand shown
T10 sequence: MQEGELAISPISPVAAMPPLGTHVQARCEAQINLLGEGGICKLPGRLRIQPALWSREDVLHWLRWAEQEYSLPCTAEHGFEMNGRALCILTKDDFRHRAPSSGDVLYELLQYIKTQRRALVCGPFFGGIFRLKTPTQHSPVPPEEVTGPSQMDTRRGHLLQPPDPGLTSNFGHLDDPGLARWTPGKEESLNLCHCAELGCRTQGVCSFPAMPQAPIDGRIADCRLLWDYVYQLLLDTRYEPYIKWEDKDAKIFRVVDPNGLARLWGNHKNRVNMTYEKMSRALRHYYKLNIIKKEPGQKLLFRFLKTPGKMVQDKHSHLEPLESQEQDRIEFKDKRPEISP
Outline: as §1

ELF5 = target: T11, ELF5 (Homo sapiens, UniProt Q9UKW6-2 1-255); conditions: protein: recombinant; tags: N-terminal GST; dsDNA, one strand shown
T11 sequence: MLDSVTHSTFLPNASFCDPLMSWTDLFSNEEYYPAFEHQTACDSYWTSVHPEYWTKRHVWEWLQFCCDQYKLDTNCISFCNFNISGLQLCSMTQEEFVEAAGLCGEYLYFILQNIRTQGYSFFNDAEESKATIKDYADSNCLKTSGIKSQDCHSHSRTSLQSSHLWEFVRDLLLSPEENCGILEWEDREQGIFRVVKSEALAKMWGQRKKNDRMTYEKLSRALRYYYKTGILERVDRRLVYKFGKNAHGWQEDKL
Outline: as §1

ETV3 = target: T12, ETV3 (Homo sapiens, UniProt P41162-2 1-143); conditions: protein: recombinant; tags: N-terminal GST; dsDNA, one strand shown
T12 sequence: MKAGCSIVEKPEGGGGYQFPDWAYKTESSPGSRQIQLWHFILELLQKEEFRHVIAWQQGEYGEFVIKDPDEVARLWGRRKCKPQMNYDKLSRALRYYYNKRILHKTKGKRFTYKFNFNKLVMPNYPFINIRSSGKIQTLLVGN
Outline: as §1

ETV6 = ETV6 (Homo sapiens, UniProt P41212 1-452); conditions: protein: recombinant; tags: N-terminal GST; dsDNA, one strand shown
Outline: as §1

ETV6, sequence (P41212 whole entry): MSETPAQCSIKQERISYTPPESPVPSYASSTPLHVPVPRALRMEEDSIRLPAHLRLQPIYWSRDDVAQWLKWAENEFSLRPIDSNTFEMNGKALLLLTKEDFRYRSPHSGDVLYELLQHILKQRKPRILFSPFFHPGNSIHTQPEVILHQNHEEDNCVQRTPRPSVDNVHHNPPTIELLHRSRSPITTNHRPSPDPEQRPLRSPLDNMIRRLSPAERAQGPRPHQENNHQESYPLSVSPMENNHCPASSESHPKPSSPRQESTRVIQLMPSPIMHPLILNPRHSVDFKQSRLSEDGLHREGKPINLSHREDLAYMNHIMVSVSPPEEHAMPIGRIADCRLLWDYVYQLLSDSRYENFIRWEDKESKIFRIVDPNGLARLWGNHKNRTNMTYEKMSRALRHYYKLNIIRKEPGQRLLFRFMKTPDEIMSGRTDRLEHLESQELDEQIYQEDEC
ETV1, sequence (P50549 whole entry): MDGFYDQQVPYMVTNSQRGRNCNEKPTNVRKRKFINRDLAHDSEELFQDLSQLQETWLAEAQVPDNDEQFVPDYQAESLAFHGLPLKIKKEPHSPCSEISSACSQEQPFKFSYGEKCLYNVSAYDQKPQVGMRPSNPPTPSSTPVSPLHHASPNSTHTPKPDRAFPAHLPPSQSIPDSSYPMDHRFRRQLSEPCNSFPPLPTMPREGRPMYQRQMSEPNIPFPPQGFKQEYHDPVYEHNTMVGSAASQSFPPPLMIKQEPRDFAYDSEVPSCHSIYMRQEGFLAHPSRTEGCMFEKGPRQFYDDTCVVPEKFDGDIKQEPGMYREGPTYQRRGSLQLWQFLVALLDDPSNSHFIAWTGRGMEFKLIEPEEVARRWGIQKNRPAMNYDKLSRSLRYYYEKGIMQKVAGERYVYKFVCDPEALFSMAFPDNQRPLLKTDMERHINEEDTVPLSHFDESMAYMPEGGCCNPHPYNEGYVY
HSF1, sequence (Q00613 whole entry): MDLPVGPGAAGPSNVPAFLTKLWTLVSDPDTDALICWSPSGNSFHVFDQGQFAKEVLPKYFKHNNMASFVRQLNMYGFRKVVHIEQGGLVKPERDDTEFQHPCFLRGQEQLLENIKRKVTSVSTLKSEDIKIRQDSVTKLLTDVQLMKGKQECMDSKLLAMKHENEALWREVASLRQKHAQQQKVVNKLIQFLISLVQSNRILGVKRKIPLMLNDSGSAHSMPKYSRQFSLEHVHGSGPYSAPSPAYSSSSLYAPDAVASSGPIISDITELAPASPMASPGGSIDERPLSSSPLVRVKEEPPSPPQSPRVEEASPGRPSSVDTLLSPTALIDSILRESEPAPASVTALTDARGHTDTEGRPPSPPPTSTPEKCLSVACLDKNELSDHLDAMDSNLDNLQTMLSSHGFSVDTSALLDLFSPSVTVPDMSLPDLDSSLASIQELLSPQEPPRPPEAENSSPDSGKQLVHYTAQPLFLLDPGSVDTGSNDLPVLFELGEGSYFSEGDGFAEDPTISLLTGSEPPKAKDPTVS
ETV5, sequence (P41161 whole entry): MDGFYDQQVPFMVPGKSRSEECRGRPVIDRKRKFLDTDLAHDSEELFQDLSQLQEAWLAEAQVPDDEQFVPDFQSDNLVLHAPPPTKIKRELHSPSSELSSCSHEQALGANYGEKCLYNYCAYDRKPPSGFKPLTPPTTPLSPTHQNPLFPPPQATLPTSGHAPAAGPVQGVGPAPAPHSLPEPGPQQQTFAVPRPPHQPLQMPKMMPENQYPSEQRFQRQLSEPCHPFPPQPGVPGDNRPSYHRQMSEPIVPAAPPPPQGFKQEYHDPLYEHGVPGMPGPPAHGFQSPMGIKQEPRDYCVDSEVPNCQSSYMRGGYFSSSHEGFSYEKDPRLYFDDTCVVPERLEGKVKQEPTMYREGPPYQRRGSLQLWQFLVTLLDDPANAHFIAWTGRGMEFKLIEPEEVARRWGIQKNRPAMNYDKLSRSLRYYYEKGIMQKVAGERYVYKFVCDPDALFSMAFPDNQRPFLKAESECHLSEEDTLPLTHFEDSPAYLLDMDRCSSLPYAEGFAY
CRX, sequence (O43186 whole entry): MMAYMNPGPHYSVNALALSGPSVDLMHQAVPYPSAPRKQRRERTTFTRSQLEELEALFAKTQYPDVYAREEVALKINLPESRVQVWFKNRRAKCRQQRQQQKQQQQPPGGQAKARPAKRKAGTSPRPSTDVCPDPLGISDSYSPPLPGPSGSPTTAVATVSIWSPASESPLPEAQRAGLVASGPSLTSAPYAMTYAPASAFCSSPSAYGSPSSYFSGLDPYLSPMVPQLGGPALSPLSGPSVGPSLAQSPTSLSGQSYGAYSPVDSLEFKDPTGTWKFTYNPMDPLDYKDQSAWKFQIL
ELF4, sequence (Q99607 whole entry): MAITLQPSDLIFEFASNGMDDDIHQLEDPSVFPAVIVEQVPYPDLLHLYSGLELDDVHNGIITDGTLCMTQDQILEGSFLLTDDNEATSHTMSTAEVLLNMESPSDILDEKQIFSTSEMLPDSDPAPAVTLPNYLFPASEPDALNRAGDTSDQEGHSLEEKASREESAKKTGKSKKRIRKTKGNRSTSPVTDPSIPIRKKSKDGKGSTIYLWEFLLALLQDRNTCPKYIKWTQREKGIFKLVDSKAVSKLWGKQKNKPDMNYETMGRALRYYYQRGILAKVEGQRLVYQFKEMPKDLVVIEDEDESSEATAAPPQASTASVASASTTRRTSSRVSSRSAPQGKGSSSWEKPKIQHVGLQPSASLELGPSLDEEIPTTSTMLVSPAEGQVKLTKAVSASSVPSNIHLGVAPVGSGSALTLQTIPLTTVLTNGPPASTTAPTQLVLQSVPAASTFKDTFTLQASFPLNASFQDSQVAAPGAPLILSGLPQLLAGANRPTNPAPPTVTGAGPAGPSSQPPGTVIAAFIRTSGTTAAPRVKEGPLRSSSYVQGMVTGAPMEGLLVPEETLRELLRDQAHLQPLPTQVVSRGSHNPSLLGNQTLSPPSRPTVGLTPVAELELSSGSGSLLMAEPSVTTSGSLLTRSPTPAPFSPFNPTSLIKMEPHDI

## TATGTT
FEV
  binding signal: 1.17 fold enrichment (6-mer frequency, TF over GST control)
ETV5
  binding signal: 1.15 fold enrichment (6-mer frequency, TF over GST control)
HSF1
  binding signal: 1.21 fold enrichment (6-mer frequency, TF over GST control)
SPIC
  binding signal: 1.06 fold enrichment (6-mer frequency, TF over GST control)
ELF4
  binding signal: 1.2 fold enrichment (6-mer frequency, TF over GST control)
ELK4
  binding signal: 1.29 fold enrichment (6-mer frequency, TF over GST control)
ETV2
  binding signal: 1.08 fold enrichment (6-mer frequency, TF over GST control)
ELF3
  binding signal: 1.1 fold enrichment (6-mer frequency, TF over GST control)
CRX
  binding signal: 1.26 fold enrichment (6-mer frequency, TF over GST control)
ETV1
  binding signal: 1.1 fold enrichment (6-mer frequency, TF over GST control)
ERF
  binding signal: 1.17 fold enrichment (6-mer frequency, TF over GST control)
ETV3L
  binding signal: 1.2 fold enrichment (6-mer frequency, TF over GST control)
ETS2
  binding signal: 1.24 fold enrichment (6-mer frequency, TF over GST control)
SPDEF
  binding signal: 1.18 fold enrichment (6-mer frequency, TF over GST control)
ETV7
  binding signal: 1.33 fold enrichment (6-mer frequency, TF over GST control)
ELF5
  binding signal: 1.24 fold enrichment (6-mer frequency, TF over GST control)
ETV3
  binding signal: 1.26 fold enrichment (6-mer frequency, TF over GST control)
ETV6
  binding signal: 1.08 fold enrichment (6-mer frequency, TF over GST control)
